Source: PubChem BioAssay (NCI)
The panel holds about 83,000 compounds, 20% with a hit somewhere; the sample as a whole holds those more often.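 Values shown are percent growth following 48 h exposure of cells in 96-well plates to a single concentration of compound; below 10 was considered active.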 Activity calls are given as the source filed them.

Tested on: MOLT-4 leukemia
Assay: NCI-60 one-dose screen, 48 h (100 = growth as untreated, 0 = no growth, -100 = all killed)
Conditions: 10 µM unless noted
Procedure: Growth inhibition of the MOLT-4 human tumor cell line is measured as a screen for anti-cancer activity. Cells are grown in 96 well plates and exposed to the test compound for 48 hours. Compounds are tested at a single concentration, which is 10^-5 M for most compounds. The reported endpoint is percent growth (GI% or GIPRCNT), where numbers from 0 - 100% represent growth inhibition, and numbers from -100% - 0 represent cell death. For example, a value of 40 represents 60% growth inhibition. A value of 0 means no net growth occurred over the course of the experiment. A value of -40 indicates 40% of cells at the beginning of the experiment died by the end of the experiment. A value of -100 means all cells are dead at the end of the experiment.
NCI-60 Human Tumor Cell Lines Screen was performed using the standard one-dose NCI protocol, which is described in more detail at https://dtp.cancer.gov/discovery_development/nci-60/default.htm.
Compounds with GIPRCNT values below 10 were considered active. Activity score was based on GIPRCNT using the following formula: […]
Score is 0 for GIPRCNT values of 100 or above, 50 for GIPRCNT values of 0, and 100 for GIPRCNT values of -100.

| Compound | growth |
| --- | --- |
| O=C1/C=C/[C@@H](O)[C@@H]2C[C@@H](O)C[C@H]2/C=C/CCC[C@H](CCc2ccc3ncccc3c2)O1 | -35.7% (active) |
| CCCCOc1ccc(/C=N/Nc2cc(C)nc3ccc(Br)cc23)cc1 | -26% (active) |
| NS(=O)(=O)c1ccc(CCN2C(=O)C=CC2=O)cc1 | 97.4% (inactive) |
| CCCCCN1C=C/C(=C\C(=O)N2CCCc3ccccc32)c2ccccc21 | 78.5% (inactive) |
| COc1ccc(-c2nc3sccn3c2/C=C/C(=O)c2ccc3c(c2)OCO3)cc1 | 37.3% (inactive) |
| CCNC(=O)Oc1ccc(/C(=C(\C)c2ccccc2)c2ccc(OCCN(CC)CC)cc2)cc1 | 76.2% (inactive) |
| Cn1nc(CC#N)c2c(=N)n(N)cnc21 | 94.7% (inactive) |
| N#Cc1c(NCc2ccccc2I)sc2c1CCCCC2 | 84.2% (inactive) |
| COc1cc(/C=N/NC(=O)c2cnn3c2NC(c2ccccc2)C3)ccc1Oc1ccccc1 (stereo not given) | 49.7% (inactive) |
| C=C(C)[C@@H]1CC[C@]2(C(=O)N[C@H](CO)Cc3ccccc3)CC[C@]3(C)[C@H](CC[C@@H]4[C@@]5(C)CCCNC(C)(C)[C@@H]5CC[C@]43C)[C@@H]12 | -62.6% (active) |
| NC1=NN=C(N)C1=Cc1cc2ccccc2n2nnnc12 | 94.6% (inactive) |
| COc1ccc(/C=C/c2nc(Nc3cccc(NC(C)=O)c3)c3ccccc3n2)cc1 | 87% (inactive) |
| CCCCCC(=O)Oc1ccc(/C(=C(/C)Cc2ccc(OC)cc2)c2ccc(OCCCN(C)C)cc2)cc1 | 53.5% (inactive) |
| CCCCCC(=O)Oc1ccc(/C(=C(\C)c2ccccc2)c2ccc(OCCN3CCCCC3)cc2)cc1 | 63.7% (inactive) |
| Nc1n[nH]c2cccc(C#Cc3cccc(C(=O)Nc4cc(CN5CCOCC5)cc(C(F)(F)F)c4)c3)c12 | 23.8% (inactive) |
| CCCOC(=O)N[C@H]1CCc2c(Cl)c(OC)c(OC)c(OC)c2-c2ccc(SC)c(=O)cc21 | 8.02% (active) |
| C=C1C(=O)O[C@H]2[C@H]1CC/C(C(=O)NCCCCCNC(=O)/C1=C/CC[C@@]3(C)O[C@H]3[C@H]3OC(=O)C(=C)[C@@H]3CC1)=C\CC[C@@]1(C)O[C@@H]21 | 96.2% (inactive) |
| Oc1ccc(OCCOc2ccc(O)cc2)cc1 | 60.8% (inactive) |
| CCOC(=O)[C@@H]1CCCN(S(=O)(=O)c2ccc(S(=O)(=O)N(CC)CC)c(F)c2)C1 | 79.4% (inactive) |
| COc1cc2c(c(OC)c1OC)-c1ccc(NNC(=S)N(Cc3cccc(C[N+](Cc4cccc(CNC56CC7CC(CC(C7)C5)C6)c4)(Cc4cccc(CNC56CC7CC(CC(C7)C5)C6)c4)Cc4cccc(CN(C(=S)NNc5ccc6c(cc5=O)[C@@H](NC(C)=O)CCc5cc(OC)c(OC)c(OC)c5-6)C56CC7CC(CC(C7)C5)C6)c4)c3)C34CC5CC(CC(C5)C3)C4)c(=O)cc1[C@@H](NC(C)=O)CC2 (stereo not given in full) | -17% (active) |

| Compound | growth |
| --- | --- |
| O=C(/C(=C/c1ccc([N+](=O)[O-])cc1)SCc1ccc(F)cc1)c1ccc(F)cc1 | 21.9% (inactive) |
| O=C(Nc1ccccc1C(=O)N/N=C(\c1ccccc1)c1ccccn1)c1ccc(F)cc1 | 12.8% (inactive) |
| O=C(N/N=C/c1ccc(Oc2ccccc2)cc1)c1cnn2c1NC(c1ccccc1)C2 (stereo not given) | 75.1% (inactive) |
| Brc1ccc2[nH]cc(-c3cncn3CCc3ccccc3)c2c1 | 48.6% (inactive) |
| Nc1c(C(=O)Nc2cccc3cnccc23)sc2nc3c(cc12)CN(Cc1ccccc1)CC3 | 107% (inactive) |
| O=[N+]([O-])c1cc(Br)c2cccc3c2c1CC3 | 104% (inactive) |
| Cc1cccc(-c2cn3ccnc3c(-c3ccc4ncn(Cc5ccccc5)c4c3)n2)c1 | 63.1% (inactive) |
| CC(=O)[C@@H]1CC[C@]2(C(N)=O)CC[C@]3(C)[C@H](CC[C@@H]4[C@@]5(C)CCCNC(C)(C)[C@@H]5CC[C@]43C)[C@@H]12 | 60.5% (inactive) |
| N#Cc1cccc(-c2ccc3c(c2)NC(=O)/C3=C\c2ccc[nH]2)c1 | 68.2% (inactive) |
| COc1cc(/C=C\C(=O)O)ccc1OCc1ccccc1 | 96.3% (inactive) |
| N#C/C(=C\c1ccc([N+](=O)[O-])s1)c1nc2cc(Br)ccc2s1 | -18.8% (active) |
| NS(=O)(=O)c1ccc(Cn2c(SCC(=O)N/N=C/c3ccccc3O)nc3ccccc3c2=O)cc1 | 20.8% (inactive) |
| Cc1cnc(C(=O)Nc2nc3ccc(S(=O)(=O)Nc4ccc(C(C)(C)C)cc4)cc3[nH]2)cn1 | 21.5% (inactive) |
| Cc1ccc(-c2nc3ccccn3c2/C=C2/C(=O)Nc3cc(Cl)ccc32)cc1 | 53.4% (inactive) |
| CCN1CCN(CCNc2nccc(-c3c(-c4cccc(OC)c4)nc4occn34)n2)S1(=O)=O | 89% (inactive) |
| COc1ccc(/C=C(\C#N)n2nc3cccc(F)c3n2)cc1 | 100% (inactive) |
| COc1ccc2c(c1)oc1c(C)c3c(c(C)c12)C(=O)N(CCN1CCOCC1)C3=O | 83.1% (inactive) |
| CCSCC1CC(O)(c2ccccc2)CC(c2ccc(F)cc2)O1 (stereo not given) | -11.9% (active) |
| Oc1ccc(C(c2ccc(O)cc2)c2ccc(Br)cn2)cc1 | 101% (inactive) |
| COc1ccc(C(=O)c2cc(OC)c(OC)c(OC)c2)cc1O | 15.4% (inactive) |
